# Cycloheximide cs = Cycloheximide Counterscreen for Small Molecule Inhibitors of Shiga Toxin; cell reporter, cycloheximide protein synthesis inhibition counterscreen; max response, %; AID 2314, 2010; 300,000 compounds, 12% hits; in the data active = max response mostly above about 13%, no sharp cut-off; inactive = mostly below about 14%; also: read at 38.3 µM for the half of the compounds with a filed dose; 0% is about no effect
# HCMV antiviral = qHTS Assay for inhibitors of the human cytomegalovirus (HCMV). HFF cells, HCMV-luciferase reporter, 72 h; hits give low values. activity change, negative = inhibition, % at 57.5 µM. 410,000 compounds, 4.5% hits; in the data active = activity change below about -60%; inconclusive = no clear call, values can overlap the other calls; inactive = above about -39%; also: % is scaled to controls: 0 for no effect and ±100 for the full control effect
#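 Cell-based, HFFs, 1000 cells/well, 16 h 37C; cpds in DMSO + HCMV-luc, MOI 1 PFU/cell; 72 h 37C; OneGlo luminescence after 5 min RT; norm. to buffer vs Salinomycin 10uM.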
# Pf growth 96h = Primary qHTS for delayed death inhibitors of the malarial parasite plastid, 96 hour incubation. P. falciparum luciferase reporter growth, 96 h. Potency, µM (top dose mostly 28.7 µM), for inactives: top-dose activity change, negative = inhibition, most hits filed as inhibitors. 320,000 compounds, 6.9% hits. AID 504834, 2011; also: potency is read from the fitted curve at half-maximal effect; % is scaled to controls: 0 for no effect and ±100 for the full control effect
#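 Compounds incubated with erythrocytes infected by luciferase-expressing P. falciparum (2% hematocrit, 0.05% parasitemia final) for 96 hours, 37 C in 5% CO2. Growth inhibition scored as decreased luciferase luminescence.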
# Shiga inhibitor = A qHTS for Small Molecule Inhibitors of Shiga Toxin; 290,000 compounds, 9.2% hits; Vero cells, Shiga toxin protein synthesis inhibition reporter; inhibition, % at 38.7 µM; in the data active = inhibition mostly above about 28%, no sharp cut-off; inactive = mostly below about 43%; also: 0% is about no effect
# Pf growth 48h = Primary qHTS for delayed death inhibitors of the malarial parasite plastid, 48 hour incubation | P. falciparum luciferase growth in erythrocytes, 48 h | Potency, µM (highest dose often 28.7 µM), without a hit: at the top dose activity change, negative = inhibition, most hits filed as inhibitors | 310,000 compounds, 5.9% hits | AID 504832, 2011; also: potency is read from the fitted curve at half-maximal effect; % is scaled to controls: 0 for no effect and ±100 for the full control effect
#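 Here the parasites carry a stable luciferase gene and grow inside erythrocytes in Albumax-based RPMI medium with compound for one erythrocytic cycle. Activity is scored as loss of luminescent signal.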
# Starred values were filed as active, the others as inactive; ? = inconclusive; · = no result shown. In the library only some 20% were active in any assay of this set; here they are far more common. Unless noted, calls follow the shape of the dose curve; as a rule, active = well fitted inhibition curve with a large enough effect; inconclusive = small, poorly fitted or top-dose-only effect, or another doubt; inactive = no such curve, though single readings can be large or run the other way.
SMILES,Cycloheximide cs,HCMV antiviral,Pf growth 96h,Shiga inhibitor,Pf growth 48h
CC[n+]1ccccc1/C=C/c1ccc(N(C)C)cc1,-1,-86*,-16%,-10,2.9µM*
CCOC(=O)N1CCN(c2c(NCCCN3CCCCCC3)c(=O)c2=O)CC1,-9,-28,10µM*,-5,·
CCOc1ccc(CC2S/C(=N/c3ccccn3)NC2=O)cc1 (configuration not stated),-4,-20,80%,28,15µM*
Cc1cccc(NC(=O)Nc2ccc(F)cc2)n1,17,-19,67%,63*,62%
CN(Cc1ccccc1)c1nc2c(c(=O)[nH]c(=O)n2C)n1CCCc1ccccc1,27*,-30,-31%,41,?
COC(=O)[C@H](Cc1ccccc1)N(C)S(=O)(=O)c1cccc(S(=O)(=O)N(C)[C@@H](Cc2ccccc2)C(=O)OC)c1,0,-29,10µM*,-9,0%
O=C(COC(=O)c1ccccc1Nc1ccccc1)c1ccccc1,30*,-22,-24%,35,-1%
COC(=O)c1[nH]c2ccc(C)cc2c1NC(=O)NC1CCCCC1,1,51,·,-15,-23%
COCCCNC(=O)/C(C#N)=C/c1cc(C)[nH]c1C,8,27,43%,14,8%
CC(C)c1ccc(NC(=O)CSC2=Nc3ccccc3C3=NC(CC(=O)NCc4cccs4)C(=O)N23)cc1 (configuration not stated),·,-24,·,·,·
CCCCNC(=O)C1=C(N)C(C(=O)Nc2ccc(C)c(S(=O)(=O)N3CCCCC3)c2)SC1=Nc1ccc(C)cc1C (configuration not stated),9,-9,10µM*,20,·
O=C(c1ccccc1)C1NC1c1ccccc1 (configuration not stated),61*,98,103%,47*,59%
COC(=O)c1ccc(/C=N/NC(=O)c2cccc(F)c2)cc1,61*,47,-42%,105*,?
COc1cc(C)ccc1OCc1cc(C(=O)NC(c2ccccn2)C(F)(F)F)no1 (configuration not stated),·,16,·,·,·
NS(=O)(=O)c1ccc(CNC(=O)c2scc3c2CCCC3)cc1,2,-29,?,-9,-10%
Cc1ccc(C(=O)N/N=C\c2ccc(OC(=O)c3cccc(F)c3)cc2)cn1,-3,-24,?,-3,-22%
CCOC(=O)c1sc(=S)n(-c2ccc(OC)cc2)c1C,1,25,?,23,13µM*
Cc1nc(-c2ccccc2)sc1C1(C)CC(c2cccc(F)c2)=NO1 (configuration not stated),·,10,·,·,·
COc1cc(NC(=O)c2csc3c2CCCC3)ncn1,40*,45,?,53*,·
CCN(CC)S(=O)(=O)c1cc(NC(=O)C(=O)c2c(-c3ccccc3)cc3ccccn23)ccc1C,-2,-97*,12µM*,1,·
O=C1C2CC=CCC2C(=O)N1SC(Cl)(Cl)Cl (configuration not stated),·,-74*,-17%,·,4%
CN(Cc1ccccc1)c1ccc(N2C(=O)CCC2=O)cc1[N+](=O)[O-],14,10,-28%,-4,16%
CCn1nnc2cc(C(=O)O)ccc21,1,-31,32%,-3,32%
CCc1nc2ccc(C(=O)N3CCN(C(C)=O)CC3)cn2c1N(CCC(C)C)CCN(C)C,·,-8,·,·,·
COc1ccc(N2CC(O)=C(c3nc(-c4ccc(Br)cc4)cs3)C2=N)cc1,-8,-67*,-2%,-6,-8%
O=C(Nc1ccc2c(c1)OCO2)N1CCN(S(=O)(=O)c2ccc(Cl)cc2)CC1,-3,-7,·,-13,56%
CCOC(=O)/C(C#N)=C1/C=CN(c2ccc(C)cc2)C=N1,29*,-13,15%,64*,·
c1ccc(-c2nn[nH]n2)nc1,-2,32,13%,-8,-1%
NC(=O)NC(=O)COC(=O)CCCCCNS(=O)(=O)c1ccc2c(c1)OCCO2,-1,-18,13%,-9,-7%
Cc1ccc(-c2nnc(N)o2)cc1,14,8,2%,30,19%

# Screening results from PubChem.
